# Reference: publication PMC4081100, “A DNA-binding-site landscape and regulatory network analysis for NAC transcription factors in Arabidopsis thaliana”
# What was measured:
# Assay in all cases: universal protein binding microarray (PBM); transcription factors of Arabidopsis thaliana; high values mean tight binding
# [1] = target: T1, GST-ANAC092(1-176) (Arabidopsis thaliana, UniProt Q9FKA0 1-176); conditions: protein: recombinant; tags: GST; chain copies: 2; dsDNA, one strand shown
# T1 sequence: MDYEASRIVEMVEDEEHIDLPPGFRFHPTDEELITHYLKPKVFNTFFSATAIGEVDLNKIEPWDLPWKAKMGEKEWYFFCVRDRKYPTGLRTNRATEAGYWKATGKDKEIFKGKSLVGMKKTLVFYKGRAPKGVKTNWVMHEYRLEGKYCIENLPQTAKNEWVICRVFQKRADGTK
# Method in brief: (§1)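 Cells were induced to make GST-tagged NAC-domain, full-length or DNA-binding-domain proteins, and zinc acetate was added for zinc-finger proteins. These proteins were purified on glutathione–Sepharose 4B, quantified by A280 or anti-GST western blot, and applied in duplicate at 200 to 500 nM final to custom all-10-mer Agilent 4 × 180K arrays that primer extension had made double-stranded. Binding is given as the normalised enrichment score (E-score) for scored gapped and ungapped 8-mers.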
# [2] = target: GST-NTL6(1-168) (Arabidopsis thaliana, UniProt Q9SCK6 1-168); conditions: protein: recombinant; tags: GST; chain copies: 2; dsDNA, one strand shown
# Method in brief: as §1
# [3] = target: T2, GST-ANAC019 NAC domain (Arabidopsis thaliana, UniProt Q9C932 14-162); conditions: protein: recombinant; tags: GST; chain copies: 2; dsDNA, one strand shown
# T2 sequence: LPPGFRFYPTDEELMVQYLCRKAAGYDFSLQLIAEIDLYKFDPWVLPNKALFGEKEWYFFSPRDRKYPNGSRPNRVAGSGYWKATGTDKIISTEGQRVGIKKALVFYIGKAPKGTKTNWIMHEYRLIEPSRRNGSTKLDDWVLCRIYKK
# Method in brief: as §1
# [4] = target: T3, GST-ANAC055(1-171) (Arabidopsis thaliana, UniProt Q9LDY8 1-171); conditions: protein: recombinant; tags: GST; chain copies: 2; dsDNA, one strand shown
# T3 sequence: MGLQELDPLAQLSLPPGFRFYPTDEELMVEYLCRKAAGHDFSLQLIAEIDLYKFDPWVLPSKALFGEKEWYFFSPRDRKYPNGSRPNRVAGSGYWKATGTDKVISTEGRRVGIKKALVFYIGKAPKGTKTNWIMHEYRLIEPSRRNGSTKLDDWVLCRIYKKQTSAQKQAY
# Method in brief: as §1
# [5] = target: T4, GST-ATAF1 NAC domain (Arabidopsis thaliana, UniProt Q39013 7-158); conditions: protein: recombinant; tags: GST; chain copies: 2; dsDNA, one strand shown
# T4 sequence: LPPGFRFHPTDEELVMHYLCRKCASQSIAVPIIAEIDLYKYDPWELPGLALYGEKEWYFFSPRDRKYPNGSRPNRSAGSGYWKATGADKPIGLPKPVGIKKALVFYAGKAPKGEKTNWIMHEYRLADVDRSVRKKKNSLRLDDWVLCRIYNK
# Method in brief: as §1
# [6] = target: T5, GST-ANAC092(1-285) full length (Arabidopsis thaliana, UniProt Q9FKA0 1-285); conditions: protein: recombinant; tags: GST; chain copies: 2; dsDNA, one strand shown
# T5 sequence: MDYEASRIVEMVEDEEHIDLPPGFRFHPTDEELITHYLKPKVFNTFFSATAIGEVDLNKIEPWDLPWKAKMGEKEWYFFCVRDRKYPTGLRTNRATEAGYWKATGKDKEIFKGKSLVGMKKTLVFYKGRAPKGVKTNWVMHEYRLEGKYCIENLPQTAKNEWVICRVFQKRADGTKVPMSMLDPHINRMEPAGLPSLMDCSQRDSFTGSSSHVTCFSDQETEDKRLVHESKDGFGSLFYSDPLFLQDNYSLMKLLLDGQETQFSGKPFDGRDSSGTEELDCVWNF
# Method in brief: as §1
# [7] = target: T6, GST-NST2(1-184) (Arabidopsis thaliana, UniProt Q9M274 1-184); conditions: protein: recombinant; tags: GST; chain copies: 2; dsDNA, one strand shown
# T6 sequence: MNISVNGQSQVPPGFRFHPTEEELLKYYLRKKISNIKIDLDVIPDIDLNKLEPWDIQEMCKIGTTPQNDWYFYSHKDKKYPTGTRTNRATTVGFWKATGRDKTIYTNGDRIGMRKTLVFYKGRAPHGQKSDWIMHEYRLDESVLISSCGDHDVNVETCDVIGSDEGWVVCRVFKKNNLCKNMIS
# Method in brief: as §1
# [8] = target: T7, GST-NTL8 NAC domain (Arabidopsis thaliana, UniProt Q9XIN7 14-156); conditions: protein: recombinant; tags: GST; chain copies: 2; dsDNA, one strand shown
# T7 sequence: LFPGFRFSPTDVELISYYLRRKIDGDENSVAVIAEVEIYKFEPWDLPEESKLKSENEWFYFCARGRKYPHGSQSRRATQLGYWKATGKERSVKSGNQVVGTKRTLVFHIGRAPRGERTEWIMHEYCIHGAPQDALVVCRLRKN
# Method in brief: as §1
# [9] = target: T8, GST-SND1(1-203) (Arabidopsis thaliana, UniProt Q9LPI7 1-203); conditions: protein: recombinant; tags: GST; chain copies: 2; dsDNA, one strand shown
# T8 sequence: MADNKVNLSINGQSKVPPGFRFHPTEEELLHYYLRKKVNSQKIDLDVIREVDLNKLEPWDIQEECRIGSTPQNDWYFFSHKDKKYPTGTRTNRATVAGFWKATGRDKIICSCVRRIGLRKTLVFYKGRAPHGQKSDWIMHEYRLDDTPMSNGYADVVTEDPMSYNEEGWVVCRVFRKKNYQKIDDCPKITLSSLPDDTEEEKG
# Method in brief: as §1
# [10] = target: T9, GST-VND3 NAC domain (Arabidopsis thaliana, UniProt Q9FH59 12-162); conditions: protein: recombinant; tags: GST; chain copies: 2; dsDNA, one strand shown
# T9 sequence: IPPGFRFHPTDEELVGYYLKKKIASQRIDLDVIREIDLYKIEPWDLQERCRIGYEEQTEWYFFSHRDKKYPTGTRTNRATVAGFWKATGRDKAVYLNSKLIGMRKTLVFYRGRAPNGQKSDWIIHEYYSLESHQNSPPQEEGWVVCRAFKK
# Method in brief: as §1
# [11] = target: T10, GST-VND7 NAC domain (Arabidopsis thaliana, UniProt Q9C8W9 9-158); conditions: protein: recombinant; tags: GST; chain copies: 2; dsDNA, one strand shown
# T10 sequence: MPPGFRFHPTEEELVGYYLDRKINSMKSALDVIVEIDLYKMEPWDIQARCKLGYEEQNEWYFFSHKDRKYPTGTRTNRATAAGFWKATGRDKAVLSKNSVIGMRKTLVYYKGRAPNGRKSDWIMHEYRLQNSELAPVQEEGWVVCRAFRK
# Method in brief: as §1
# [12] = target: GST-WRKY1(266-371) (Arabidopsis thaliana, UniProt Q9SI37 266-371); conditions: protein: recombinant; tags: GST; dsDNA, one strand shown
# Method in brief: as §1
# [13] = target: T11, GST-NAP(1-166) (Arabidopsis thaliana, UniProt O49255 1-166); conditions: protein: recombinant; tags: GST; chain copies: 2; dsDNA, one strand shown
# T11 sequence: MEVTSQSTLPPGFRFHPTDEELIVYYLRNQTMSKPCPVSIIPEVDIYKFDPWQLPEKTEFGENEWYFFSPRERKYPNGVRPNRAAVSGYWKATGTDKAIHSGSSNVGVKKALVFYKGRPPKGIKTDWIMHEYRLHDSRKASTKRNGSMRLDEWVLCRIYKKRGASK
# Method in brief: as §1
# Sequence of GST-NTL6(1-168) (Q9SCK6 1-168): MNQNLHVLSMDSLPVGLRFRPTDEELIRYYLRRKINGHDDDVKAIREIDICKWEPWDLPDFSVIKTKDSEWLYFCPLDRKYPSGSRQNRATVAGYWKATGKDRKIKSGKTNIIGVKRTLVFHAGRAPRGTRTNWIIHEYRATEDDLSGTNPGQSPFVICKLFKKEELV
# Sequence of GST-WRKY1(266-371) (Q9SI37 266-371): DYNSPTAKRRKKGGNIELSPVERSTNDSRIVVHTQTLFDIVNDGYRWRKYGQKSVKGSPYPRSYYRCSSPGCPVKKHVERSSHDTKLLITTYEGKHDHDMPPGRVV
Sequence,binding signal [1] [E-score],binding signal [2] [E-score],binding signal [3] [E-score],binding signal [4] [E-score],binding signal [5] [E-score],binding signal [6] [E-score],binding signal [7] [E-score],binding signal [8] [E-score],binding signal [9] [E-score],binding signal [10] [E-score],binding signal [11] [E-score],binding signal [12] [E-score],binding signal [13] [E-score]
GAAAGGAA,0.21,0.32,0.134,0.168,0.188,0.2,0.228,0.422,0.234,0.209,0.231,0.0968,–
GTACGGCA,0.395,–,0.451,0.362,0.385,0.439,0.178,–,0.236,0.424,0.425,0.0953,0.342
ATACGTCA,0.412,–,0.251,0.267,0.345,0.435,0.183,–,0.298,0.337,0.322,0.196,0.373
ACAAGTCA,0.0976,0.0563,–,–,–,0.276,0.0664,0.0517,0.114,0.0796,0.0869,0.43,0.146
CACGTCAA,0.444,–,0.38,0.324,0.248,0.448,0.252,–,0.313,0.332,0.278,0.403,0.299
GCGTGCAC,0.372,–,0.255,0.158,0.154,0.415,0.169,–,0.198,0.16,0.216,0.0555,0.145
GTAAGTAA,0.246,0.474,0.0906,0.199,0.245,0.334,0.239,0.195,0.307,0.279,0.186,0.122,–
CGTGGTCA,0.128,–,0.189,0.0851,0.0537,0.195,–,–,0.0883,0.164,0.128,0.431,–
AAGTAATA,0.31,0.428,–,0.215,0.207,0.327,0.274,0.211,0.294,0.216,0.136,0.074,0.14
ATAAGTAA,0.318,0.434,–,0.181,0.246,0.363,0.29,0.167,0.311,0.264,0.18,0.142,–
TACGTCAA,0.363,–,0.216,0.194,0.291,0.417,0.341,–,0.44,0.23,0.205,0.402,0.241
GCACGTCA,0.449,–,0.421,0.341,0.317,0.465,0.229,–,0.29,0.368,0.38,0.195,0.341
GTTCCGTA,0.351,–,0.43,0.448,0.438,0.373,0.179,–,0.377,0.375,0.439,0.0936,0.455
AGATTGAC,0.135,0.0646,–,0.0571,0.0846,0.15,0.0869,–,0.179,0.0944,0.0768,0.457,–
ACACGTCA,0.484,–,0.436,0.402,0.382,0.487,0.316,–,0.352,0.395,0.447,0.251,0.431
CTTTCTTC,0.137,0.295,–,–,0.117,0.21,0.0636,0.41,0.181,0.074,0.0647,0.156,0.0839
GCGTGTCA,0.331,–,0.231,0.195,0.193,0.408,0.0663,–,0.0867,0.0583,0.189,0.0865,0.186
AGTCAACA,0.161,0.0859,0.125,0.0844,0.152,0.0634,0.0624,0.0937,0.19,0.13,0.0805,0.488,–
